Laboratory results as given in PubChem BioAssay (Tox21).
Results filed as inconclusive are left out. Calls of active or inactive are those of the source. Unless noted, the call rests on the fitted dose curve.

Tests used:
[1] = Nuclear factor erythroid 2-related factor 2/antioxidant responsive element (Nrf2/ARE) small molecule agonists: qHTS cell viability counter screen in human keratinocytes (AID 1919968; active means well fitted curve in the direction sought with a large enough effect in the repeat runs; an effect the other way counts as inactive or inconclusive; further: nearly all actives have a fitted effect of over 55% in size)
How it was run: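 Fluorescence read-out from CellTiter-Fluor after 1 h at 37 C. Wells held HaCaT-derived ARE-luciferase reporter cells (1,500/well) treated 23 h with DMSO-dissolved compounds. Run in the same wells as the luciferase agonist read.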

[2] = Nuclear factor erythroid 2-related factor 2/antioxidant responsive element (Nrf2/ARE) small molecule agonists: luciferase reporter gene qHTS assay in human keratinocytes (AID 1919969); further: nearly all actives have a fitted effect of over 35% in size
[3] = target: Gonadotropin-releasing hormone receptor (Homo sapiens) (UniProt P30968); test: Human gonadotropin-releasing hormone receptor (GnRHR) small molecule agonists, calcium flux assay in GnRHR-HEK293 cells (AID 1920063); further: nearly all actives have a fitted effect of over 35% in size
Gonadotropin-releasing hormone receptor (Homo sapiens), sequence (P30968 whole entry, looked up): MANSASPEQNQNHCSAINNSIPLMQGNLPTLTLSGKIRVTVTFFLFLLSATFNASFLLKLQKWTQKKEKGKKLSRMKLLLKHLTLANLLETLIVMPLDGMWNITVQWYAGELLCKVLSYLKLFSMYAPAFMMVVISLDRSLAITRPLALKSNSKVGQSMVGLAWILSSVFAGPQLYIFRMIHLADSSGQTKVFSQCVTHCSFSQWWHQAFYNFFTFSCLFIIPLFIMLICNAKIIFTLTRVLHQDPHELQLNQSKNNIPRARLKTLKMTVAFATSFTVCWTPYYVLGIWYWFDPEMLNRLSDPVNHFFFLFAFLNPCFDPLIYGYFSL
How it was run: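 Calcium-dye fluorescence, Ex/Em=480/540, recorded every 1 sec over 3 min after compound addition to GnRHR-HEK293 cells. Cells had been seeded 18 hours earlier and dye-loaded for 1 hour at 37 C. Fifteen concentrations, triplicates.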

[4] = target: KiSS-1 receptor (Homo sapiens) (UniProt Q969F8); test: Human kisspeptin (KISS1R) small molecule agonists, calcium flux assay in KISS1R-HEK293 cells (AID 1920064; active means well fitted curve in the direction sought with a large enough effect in the repeat runs; an effect the other way counts as inactive or inconclusive)
KiSS-1 receptor (Homo sapiens), sequence (Q969F8 whole entry, looked up): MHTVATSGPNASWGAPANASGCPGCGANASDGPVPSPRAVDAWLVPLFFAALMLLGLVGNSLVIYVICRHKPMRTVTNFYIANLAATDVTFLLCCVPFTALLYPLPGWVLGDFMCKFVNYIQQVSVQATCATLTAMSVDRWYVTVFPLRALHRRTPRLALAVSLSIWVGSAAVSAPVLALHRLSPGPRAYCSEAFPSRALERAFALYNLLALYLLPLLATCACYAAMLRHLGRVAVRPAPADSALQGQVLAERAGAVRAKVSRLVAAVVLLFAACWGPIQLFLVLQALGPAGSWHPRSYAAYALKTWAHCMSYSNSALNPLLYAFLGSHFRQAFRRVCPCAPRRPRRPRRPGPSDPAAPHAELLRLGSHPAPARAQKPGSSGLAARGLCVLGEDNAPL
How it was run: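 Calcium flux read-out: kinetic fluorescence at Ex/Em=480/540, 1 s intervals over 3 min, after pin-tool compound addition to dye-loaded KISS1R-HEK293 cells. Fifteen concentrations, triplicates.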

[5] = G protein-coupled receptor (GPCR) small molecule agonists, calcium flux assay: HEK293 wild type cell line counter screen (AID 1920065)
How it was run: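 Agonist mode; 18 h seeding at 37 C, 1 h dye load at 37 C; compounds pinned from DMSO, ATP as positive control; kinetic fluorescence 480/540 nm, 3 min, 1 s reads; 15 concentrations, triplicate.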

[6] = p53 small molecule agonists, cell-based qHTS assay with human liver microsomes (AID 1963577);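 further: p53 response element beta-lactamase reporter cells with liver microsomes plus NADPH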
How it was run: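 p53RE-bla cells; 5 h settle, 37 C/5% CO2; cpd + HLM 0.5 mg/mL + NADPH 0.5 mg/mL (final); 16 h 37 C; LiveBLAzer 2 h RT dark; fluorescence readout.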

[7] = p53 small molecule agonists, cell-based qHTS assay with rat liver microsomes (AID 1963578)
How it was run: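 Rat liver microsome activation: microsomes 0.5 mg/mL, NADPH 0.5 mg/mL final; p53RE-bla cells, 16 h 37 C; LiveBLAzer readout, 2 h RT dark.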

[8] = p53 small molecule agonists, cell-based qHTS assay with human liver microsomes: qHTS cell viability counter screen (AID 1963579); further: nearly all actives have a fitted effect of over 45% in size
How it was run: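 Luminescent CellTiter-Glo read-out, 30 min at room temperature, gauged cytotoxicity in p53RE-bla cells exposed 16 h at 37 C to DMSO-dissolved compounds with metabolic activation by human liver microsomes and NADPH, each 0.5 mg/mL final.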

[9] = p53 small molecule agonists, cell-based qHTS assay: qHTS cell viability counter screen (AID 1963581); further: nearly all actives have a fitted effect of over 45% in size
How it was run: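 Cytotoxicity read-out: ATP-based luminescence (CellTiter-Glo, 30 min RT) measured in the same wells as the p53 reporter assay, HCT-116 p53RE-bla cells, 16 h compound exposure at 37 C.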

[10] = p53 small molecule agonists, cell-based qHTS assay (AID 1963582; active means well fitted activation curve with a large enough effect in the signal ratio in the repeat runs, not every such curve was filed as active; the % refers to the signal ratio)
How it was run: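 Fluorescence intensity read-out of a beta-lactamase reporter under a p53 response element. Cells were exposed to DMSO-dissolved compounds for 16 h at 37 C, then developed with FRET substrate for 2 h at RT.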

[11] = target: 5-hydroxytryptamine receptor 2A (Homo sapiens) (UniProt P28223); test: 5-hydroxytryptamine receptor 2A (HTR2A) small molecule agonists, cell-based qHTS assay (AID 1963587); further: nearly all actives have a fitted effect of over 30% in size
5-hydroxytryptamine receptor 2A (Homo sapiens), sequence (P28223 whole entry, looked up): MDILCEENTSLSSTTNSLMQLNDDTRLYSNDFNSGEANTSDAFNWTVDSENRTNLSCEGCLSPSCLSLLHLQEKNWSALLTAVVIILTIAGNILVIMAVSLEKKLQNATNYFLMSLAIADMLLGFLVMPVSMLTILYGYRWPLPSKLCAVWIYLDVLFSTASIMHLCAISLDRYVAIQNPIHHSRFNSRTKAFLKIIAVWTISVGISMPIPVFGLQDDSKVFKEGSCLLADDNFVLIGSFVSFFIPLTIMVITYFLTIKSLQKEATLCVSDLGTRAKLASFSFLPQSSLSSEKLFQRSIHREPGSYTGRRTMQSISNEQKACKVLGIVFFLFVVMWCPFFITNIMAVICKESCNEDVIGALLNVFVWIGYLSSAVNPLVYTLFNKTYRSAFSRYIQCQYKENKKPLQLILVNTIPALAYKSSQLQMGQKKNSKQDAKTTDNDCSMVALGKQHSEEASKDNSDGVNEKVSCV
How it was run: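 Kinetic calcium-flux fluorescence (2 min, 1 sec intervals) after compound addition in agonist mode. HTR2A-CHO cells were cultured 18 h, then dye-loaded 1 h at 37 C.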

[12] = target: Muscarinic acetylcholine receptor M1 (Homo sapiens) (UniProt P11229); test: Cholinergic receptor muscarinic 1 (CHRM1) small molecule antagonists, cell-based qHTS assay (AID 1963588); further: nearly all actives have a fitted effect of over 40% in size
Muscarinic acetylcholine receptor M1 (Homo sapiens), sequence (P11229 whole entry, looked up): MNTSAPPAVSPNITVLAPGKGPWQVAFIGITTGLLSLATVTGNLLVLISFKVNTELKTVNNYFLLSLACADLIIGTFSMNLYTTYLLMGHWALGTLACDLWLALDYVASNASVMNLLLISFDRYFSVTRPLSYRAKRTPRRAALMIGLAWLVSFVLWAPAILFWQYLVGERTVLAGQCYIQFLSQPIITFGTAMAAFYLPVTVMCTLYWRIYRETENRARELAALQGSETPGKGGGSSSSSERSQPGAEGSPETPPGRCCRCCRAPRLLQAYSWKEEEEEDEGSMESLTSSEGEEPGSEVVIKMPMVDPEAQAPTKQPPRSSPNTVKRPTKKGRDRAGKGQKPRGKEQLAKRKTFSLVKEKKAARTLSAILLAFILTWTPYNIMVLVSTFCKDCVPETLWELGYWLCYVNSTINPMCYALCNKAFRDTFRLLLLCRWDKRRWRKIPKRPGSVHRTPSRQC
How it was run: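 Compounds were tested at 15 concentrations in three independent runs. Dye-loaded CHRM1-CHO cells were exposed 5 min at room temperature before stimulation by acetylcholine added at 50nM. Intracellular calcium was read kinetically on FDSS for 3 min.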

[13] = target: Muscarinic acetylcholine receptor M1 (Homo sapiens) (UniProt P11229); test: Cholinergic receptor muscarinic 1 (CHRM1) small molecule agonists, cell-based qHTS assay (AID 1963589); further: nearly all actives have a fitted effect of over 35% in size
How it was run: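 Calcium flux read-out: kinetic fluorescence at 1 sec intervals after pin-tool compound addition to dye-loaded CHRM1-CHO cells (human M1). Agonist mode; 15 concentrations tested in triplicate independent runs.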

[14] = cAMP Responsive Elements (CRE) small molecule antagonists, cell-based qHTS assay (AID 1963591; active means well fitted inhibition curve with a large enough effect in the signal ratio in the repeat runs, not every such curve was filed as active; the % refers to the signal ratio)
How it was run: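 HEK293T CRE-bla; 18 h preincubation; compound pin-transfer; NKH477 0.25 uM final, 3 h, 37 C; LiveBLAzer FRET substrate 2 h RT.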

[15] = target: Beta-2 adrenergic receptor (Homo sapiens) (UniProt P07550); test: Adrenergic beta2 receptor (ADRB2) small molecule antagonists, cell-based qHTS assay (AID 1963592); further: series mostly up to about 92 µM; nearly all actives have a fitted effect of over 50% in size
Beta-2 adrenergic receptor (Homo sapiens), sequence (P07550 whole entry, looked up): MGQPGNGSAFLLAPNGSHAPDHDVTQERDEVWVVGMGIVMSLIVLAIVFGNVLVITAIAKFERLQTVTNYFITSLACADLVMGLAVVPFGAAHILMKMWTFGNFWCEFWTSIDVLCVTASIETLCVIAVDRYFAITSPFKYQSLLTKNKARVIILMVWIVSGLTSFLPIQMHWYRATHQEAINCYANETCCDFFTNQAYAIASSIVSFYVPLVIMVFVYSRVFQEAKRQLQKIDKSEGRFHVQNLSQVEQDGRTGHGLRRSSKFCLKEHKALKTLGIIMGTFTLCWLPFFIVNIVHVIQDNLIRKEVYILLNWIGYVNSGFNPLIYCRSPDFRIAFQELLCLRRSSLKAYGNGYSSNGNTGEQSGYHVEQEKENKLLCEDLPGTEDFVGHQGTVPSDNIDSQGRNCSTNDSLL
How it was run: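 Assay format: CHO-ADRB2 cells, 18-20hr seeding at 37C/5% CO2, then compound plus 1nM isoproterenol agonist mix for 0.5hr RT. Homogeneous time-resolved fluorescence cAMP detection after 1hr, expressed as 665/615 nm ratio.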

[16] = target: Beta-2 adrenergic receptor (Homo sapiens) (UniProt P07550); test: Adrenergic beta2 receptor (ADRB2) small molecule agonists, cell-based qHTS assay (AID 1963593);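 further: CHO cells stably overexpressing human ADRB2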
How it was run: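 CHO cells stably over-expressing ADRB2 were plated overnight at 37C, then dosed with compounds plus a stimulation mix containing 100uM IBMX and 25uM Ro-20-1724 for 0.5hr at room temperature. cAMP was measured by HTRF competition, 1hr.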

[17] = target: D(2) dopamine receptor (Homo sapiens) (UniProt P14416); test: Dopamine D2 receptor (DRD2) small molecule agonists, cell-based qHTS assay (AID 1963594); further: nearly all actives have a fitted effect of over 35% in size
D(2) dopamine receptor (Homo sapiens), sequence (P14416 whole entry, looked up): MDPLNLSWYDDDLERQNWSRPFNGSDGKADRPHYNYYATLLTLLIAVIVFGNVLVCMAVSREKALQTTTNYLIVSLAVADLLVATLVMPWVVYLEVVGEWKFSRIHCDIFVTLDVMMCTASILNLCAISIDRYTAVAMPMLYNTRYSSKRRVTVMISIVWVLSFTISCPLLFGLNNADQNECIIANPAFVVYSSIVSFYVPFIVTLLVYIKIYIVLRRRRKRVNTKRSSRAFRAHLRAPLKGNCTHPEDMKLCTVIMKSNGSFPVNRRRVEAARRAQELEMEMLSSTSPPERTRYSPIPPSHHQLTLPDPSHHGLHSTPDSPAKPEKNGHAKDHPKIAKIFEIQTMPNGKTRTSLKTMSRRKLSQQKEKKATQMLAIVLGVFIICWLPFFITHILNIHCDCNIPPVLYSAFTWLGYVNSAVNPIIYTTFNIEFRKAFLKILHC
How it was run: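 cAMP accumulation in DRD2-HEK293 cells measured by HTRF after 1 h detection; compounds added 10 min before NKH477 (200nM […]) forskolin-analogue stimulation, 30 min at room temperature, with Ro20-1724 present at 0.1 mM final.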

[18] = target: D(2) dopamine receptor (Homo sapiens) (UniProt P14416); test: Dopamine D2 receptor (DRD2) small molecule antagonists, cell-based qHTS assay (AID 1963595; active means well fitted inhibition curve with a large enough effect in the signal ratio in the repeat runs, with a control signal flat; the % refers to the signal ratio)
How it was run: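 HEK293 cells stably expressing DRD2 were preincubated with 0.1 mM Ro20-1724, then with compound for 10 min at room temperature. Cells were stimulated with 200 nM NKH477 plus 12 nM quinpirole for 30 min, and cAMP was read by HTRF.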

[19] = cAMP Responsive Elements (CRE) small molecule agonists, cell-based qHTS assay (AID 1963590)
How it was run: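 Beta-lactamase reporter readout: LiveBLAzer B/G FRET substrate, 2 h at room temperature, added after 3 h compound treatment of CRE-bla HEK 293T cells at 37 C/5% CO2.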

Measured: Potency

O=S(=O)(O)CCN1CCN(CCO)CC1
inactive: [1] | [2] | [3] | [4] | [5] | [6] | [7] | [8] | [9] | [10] | [11] | [12] | [13] | [14] | [15] | [16] | [17] | [18]

CCCOCCOCCOCCO
inactive: [1] | [2] | [3] | [4] | [5] | [6] | [7] | [8] | [9] | [10] | [11] | [12] | [13] | [19] | [14] | [15] | [17] | [18]

CC1CCC(C(C)(C)S)C(=O)C1 (stereo not given)
inactive: [1] | [2] | [3] | [4] | [5] | [6] | [7] | [8] | [9] | [10] | [11] | [12] | [13] | [14] | [15] | [17] | [18]

CCC(C)(O)CCC=C(C)C (stereo not given)
inactive: [1] | [2] | [3] | [4] | [5] | [6] | [7] | [8] | [9] | [10] | [11] | [12] | [13] | [19] | [14] | [15] | [16] | [17] | [18]

CCCCOC(=O)CCS
inactive: [1] | [2] | [3] | [4] | [5] | [6] | [7] | [8] | [9] | [10] | [11] | [12] | [13] | [19] | [14] | [15] | [16] | [17] | [18]

Cc1ccc(CO)cc1
inactive: [1] | [2] | [3] | [4] | [5] | [6] | [7] | [8] | [9] | [10] | [11] | [12] | [13] | [19] | [14] | [15] | [16] | [17] | [18]
